The record followed here is PubChem BioAssay AID2355 (The Scripps Research Institute Molecular Screening Center, 2010).

SMILES strings stand for the structures. The list shows a part of the results. Unmarked numbers belong to inactive results. The source made the active and inactive calls. No stated cut-off is given here; in the data, active means inhibition above about 16%; inactive means the rest.

Chain of Serine/threonine-protein phosphatase PP1-alpha catalytic subunit (Homo sapiens) (P62136 whole entry, looked up): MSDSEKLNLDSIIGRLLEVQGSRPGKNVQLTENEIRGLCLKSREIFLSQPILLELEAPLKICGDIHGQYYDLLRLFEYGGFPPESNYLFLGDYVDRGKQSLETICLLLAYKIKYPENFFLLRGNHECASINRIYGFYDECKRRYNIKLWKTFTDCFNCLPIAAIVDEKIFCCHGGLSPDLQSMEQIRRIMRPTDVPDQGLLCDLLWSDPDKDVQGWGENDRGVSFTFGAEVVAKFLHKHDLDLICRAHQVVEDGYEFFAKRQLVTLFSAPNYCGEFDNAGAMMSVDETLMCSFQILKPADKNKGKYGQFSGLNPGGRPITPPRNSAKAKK

This test concerns the target Serine/threonine-protein phosphatase PP1-alpha catalytic subunit (Homo sapiens) (UniProt P62136). In words: human PP1 catalytic activity blockade – biochemical, fluorescence, triplicate, counter-screen for PP5 inhibitor project (AID 2355). The conditions noted are these: PP1 enzyme, fluorescent phosphatase substrate; at 6.7 µM; active compounds read high. On the technique in general: A counterscreen serves to expose hits that act by an unwanted route or on another target.
With `O=[N+]([O-])c1cccc2ncccc12`, the inhibition was -2.99%. Next, `Cc1nnc(SCc2nc3ccccc3nc2C)s1`: -2.74%. Regarding `N#Cc1c(N2CCCCC2)nc(N)c2c(N)nc(SCC(=O)O)cc12`, the inhibition is 3.99%.

Turning to `CCOC(=O)Nc1ccc2c(c1)N(C(=O)CN1CCN3CCCC3C1)c1ccccc1CC2` (stereo not drawn), the inhibition was -7%. As for `O=C(O)c1n[nH]nc1-c1ccccc1`, the figure is 0.18%; as for `C[C@@]12C(=O)N(c3cccc(Br)c3)C(=O)N1[C@H](c1ccc(Cl)cc1)[C@@H]1C(=O)N(C3CCCCC3)C(=O)[C@@H]12`, 6.16%.

As for `COCCN1C=C2C(=O)C(C)(OC(=O)C3CCCC3)C(=O)C=C2C=C1c1ccsc1` (stereo not drawn), the inhibition is 16.6% (active). For `CCN1CCN(CCNC(=O)c2ccc(/C=C3/Sc4ccccc4N(Cc4cccc(C)c4)C3=O)cc2)CC1`, the inhibition was -16%. As for `COc1cc(/C=C2/SC(=S)N(Cc3ccccc3)C2=O)cc(OC)c1O`, the inhibition was 2.23%.

With `COc1ccc(OC)c(C(=O)c2ccc(C(=O)O)cc2)c1`, the inhibition is -5.81%. Consider `COc1cc(C(F)(F)F)c(C(=O)N(C)c2ccc(Cl)cc2)cn1`, for which the inhibition was 0.28%. As for `Cc1nc(NC(CC(C)C)C(=O)O)c2nc(C)oc2n1` (stereo not drawn), the figure is -4.44%.

As for `Cc1sc(NC(=O)C2C3CCC(O3)C2C(=O)O)c(C(=O)OC(C)C)c1-c1ccc(Cl)cc1` (stereo not drawn), the inhibition is 9.97%.

As to `CNC(=S)NNC(=O)c1oc2nc(-c3ccccc3)cc(-c3ccco3)c2c1N`, the inhibition was -1.11%. As for `CN(C)c1nc(N)nc(CSc2nnnn2-c2cccc3ccccc23)n1`, the figure is -1.14%. As for `O=C(C1=C[C@H](c2ccc(C(F)(F)F)cc2)C[C@H](OCc2ccc(CO)cc2)O1)N1CCN(Cc2ccccc2)CC1`, the figure is 3.55%. Take `O=c1ccc2c(-c3ccccc3S(=O)(=O)O)c3ccc(O)c(O)c3oc-2c1O`: the inhibition was 5.34%. Next, `CN(c1ccccc1)S(=O)(=O)c1ccc(NC(=O)COc2ccccc2)cc1`: 3.34%.

What is called inhibition is the change of the read-out against control, counted positive when it falls.
